Reference: PubChem BioAssay (NCI)
The panel holds about 83,000 compounds, 20% with a hit somewhere; the sample as a whole holds those more often.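 Method: cells in 96-well plates; compound added at one concentration; 48 h incubation; percent growth measured; values under 10 scored active.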 Active and inactive are the calls of the source.

Tests used:
Assay in all cases: NCI-60 one-dose screen, 48 h (100 = growth as untreated, 0 = no growth, -100 = all killed)
Conditions in all cases: 10 µM unless noted
RPMI-8226 leukemia = system: RPMI-8226 leukemia
OVCAR-8 ovarian = system: OVCAR-8 ovarian
OVCAR-5 ovarian = system: OVCAR-5 ovarian
OVCAR-4 ovarian = system: OVCAR-4 ovarian
SK-OV-3 ovarian = system: SK-OV-3 ovarian
IGROV1 ovarian = system: IGROV1 ovarian
OVCAR-3 ovarian = system: OVCAR-3 ovarian
HS 578T breast = system: HS 578T breast
NCI/ADR-RES ovarian = system: NCI/ADR-RES ovarian
T-47D breast = system: T-47D breast

Measured: growth

C=C(C)[C@H]1CC/C(C)=C/CC[C@]2(C)O[C@H]2CC/C(COC(C)=O)=C\C1=O
inactive: OVCAR-8 ovarian 107% | OVCAR-5 ovarian 98.7% | OVCAR-4 ovarian 123% | SK-OV-3 ovarian 111% | IGROV1 ovarian 74.4% | OVCAR-3 ovarian 164% | HS 578T breast 119% | NCI/ADR-RES ovarian 102% | T-47D breast 95.1%
active: RPMI-8226 leukemia -80.2%

CSc1nc2c(c(=O)[nH]1)C(c1ccc(Cl)cc1)C1=C(N2)/C(=C/c2ccc(Cl)cc2)CNC1 (stereo not given)
inactive: OVCAR-8 ovarian 31.6% | OVCAR-5 ovarian 105% | OVCAR-4 ovarian 33.1% | SK-OV-3 ovarian 87.4% | IGROV1 ovarian 26.1% | HS 578T breast 68.7% | NCI/ADR-RES ovarian 74.5% | T-47D breast 54.3%
active: RPMI-8226 leukemia -13.4% | OVCAR-3 ovarian 4.17%

COc1ccc(-c2oc3cc(O)c(OC)c(O)c3c(=O)c2OC)cc1O
inactive: RPMI-8226 leukemia 12.3% | OVCAR-8 ovarian 25.3% | OVCAR-5 ovarian 57% | OVCAR-4 ovarian 65.6% | SK-OV-3 ovarian 24.5% | IGROV1 ovarian 12.2% | T-47D breast 53.1%
active: OVCAR-3 ovarian -40.1% | HS 578T breast -27.4% | NCI/ADR-RES ovarian -4.16%

COc1cc(C2=NN(C(C)=O)C(c3ccc(OC(C)=O)cc3OC(C)=O)O2)c(OC(C)=O)c2ccccc12 (stereo not given)
active: RPMI-8226 leukemia 8.23% | OVCAR-8 ovarian 8.46%
inactive: OVCAR-5 ovarian 54% | OVCAR-4 ovarian 21.1% | SK-OV-3 ovarian 20.1% | IGROV1 ovarian 21.7% | OVCAR-3 ovarian 20.5% | HS 578T breast 56.7% | NCI/ADR-RES ovarian 11.7% | T-47D breast 11.3%

CC(C)[C@H]1CC[C@H]2[C@@H](CC[C@H]3[C@](C)(CN)CCC[C@]23C)C1
inactive: RPMI-8226 leukemia 21.6% | OVCAR-8 ovarian 97.9% | OVCAR-5 ovarian 74.7% | OVCAR-4 ovarian 67.6% | SK-OV-3 ovarian 111% | IGROV1 ovarian 92.6% | OVCAR-3 ovarian 22.7% | HS 578T breast 94.6% | NCI/ADR-RES ovarian 89.5% | T-47D breast 64%

CCCCN(CCCC)CCCOC(=O)c1ccc(N)cc1
inactive: RPMI-8226 leukemia 68% | OVCAR-8 ovarian 73% | OVCAR-5 ovarian 97% | OVCAR-4 ovarian 84.2% | SK-OV-3 ovarian 83.3% | IGROV1 ovarian 75.8% | OVCAR-3 ovarian 102% | HS 578T breast 82.2% | NCI/ADR-RES ovarian 94.2% | T-47D breast 88%

COc1cc(-c2cc(C(=O)Nc3nc4ccccc4s3)nc3cc(-c4ccccc4)nn23)cc(OC)c1OC
inactive: RPMI-8226 leukemia 73.7% | OVCAR-8 ovarian 60.2% | OVCAR-5 ovarian 106% | OVCAR-4 ovarian 82.5% | SK-OV-3 ovarian 97.7% | IGROV1 ovarian 99.7% | OVCAR-3 ovarian 48.1% | HS 578T breast 62.1% | NCI/ADR-RES ovarian 73.3% | T-47D breast 83.7%

CN(C)c1cccc2c(S(=O)(=O)N[C@H]3CC[C@H]4[C@@H]5CCc6cc(O)ccc6[C@H]5CC[C@]34C)cccc12
active: RPMI-8226 leukemia 7.82%
inactive: OVCAR-8 ovarian 45.8% | OVCAR-5 ovarian 78.1% | OVCAR-4 ovarian 50.6% | SK-OV-3 ovarian 33.3% | IGROV1 ovarian 33.1% | OVCAR-3 ovarian 19.7% | HS 578T breast 56.5% | NCI/ADR-RES ovarian 12.3% | T-47D breast 21.5%

NCCCc1nnc(CCC(=O)c2nc3ccccc3[nH]2)o1
inactive: RPMI-8226 leukemia 101% | OVCAR-8 ovarian 110% | OVCAR-5 ovarian 104% | OVCAR-4 ovarian 104% | SK-OV-3 ovarian 106% | IGROV1 ovarian 104% | OVCAR-3 ovarian 119% | HS 578T breast 112% | NCI/ADR-RES ovarian 97.9% | T-47D breast 97.7%

CCCCCCC(C)(O)c1ccccc1 (stereo not given)
inactive: RPMI-8226 leukemia 107% | OVCAR-8 ovarian 115% | OVCAR-5 ovarian 98.5% | OVCAR-4 ovarian 110% | SK-OV-3 ovarian 103% | IGROV1 ovarian 122% | OVCAR-3 ovarian 117% | HS 578T breast 117% | NCI/ADR-RES ovarian 101% | T-47D breast 101%

COc1ccc2nc(NC(=O)c3cc(-c4ccc(F)cc4)n4nc(-c5ccccc5)cc4n3)sc2c1
inactive: RPMI-8226 leukemia 83.5% | OVCAR-8 ovarian 53.5% | OVCAR-5 ovarian 85.6% | OVCAR-4 ovarian 59.1% | SK-OV-3 ovarian 67.6% | IGROV1 ovarian 101% | OVCAR-3 ovarian 67.9% | HS 578T breast 79.9% | NCI/ADR-RES ovarian 70.9% | T-47D breast 89.5%

C=CCCCCCCCCC(=O)[O][Sn]([CH2]CCC)([CH2]CCC)[CH2]CCC
active: RPMI-8226 leukemia -27.3% | OVCAR-8 ovarian -74.2% | OVCAR-5 ovarian -89.4% | OVCAR-4 ovarian -96.7% | SK-OV-3 ovarian -98.8% | IGROV1 ovarian -72.9% | OVCAR-3 ovarian -97.9% | HS 578T breast -46.4% | NCI/ADR-RES ovarian -90.3% | T-47D breast -71.5%

CCN1CCN(c2cc(-c3cn[nH]c3-c3cc(C)cc(OC)c3)nc(-c3cccnc3)n2)CC1
inactive: RPMI-8226 leukemia 86.2% | OVCAR-8 ovarian 79.6% | OVCAR-5 ovarian 124% | OVCAR-4 ovarian 94% | SK-OV-3 ovarian 116% | IGROV1 ovarian 84.4% | OVCAR-3 ovarian 67.6% | HS 578T breast 68.8% | NCI/ADR-RES ovarian 91.5% | T-47D breast 83.1%

COc1ccc(Cn2c(NCCCN(C)C)nc(=O)n(Cc3ccc(F)cc3)c2=O)cc1
inactive: RPMI-8226 leukemia 95.7% | OVCAR-8 ovarian 98.9% | OVCAR-5 ovarian 109% | OVCAR-4 ovarian 93.1% | SK-OV-3 ovarian 86.3% | IGROV1 ovarian 84.7% | OVCAR-3 ovarian 87% | HS 578T breast 93.3% | NCI/ADR-RES ovarian 109% | T-47D breast 83.4%

CC/C(=C\c1ccc(N(C)C)cc1)c1nc2ccccc2c(=O)[nH]1
inactive: RPMI-8226 leukemia 79.4% | OVCAR-8 ovarian 106% | OVCAR-5 ovarian 92.9% | OVCAR-4 ovarian 95.8% | SK-OV-3 ovarian 109% | IGROV1 ovarian 66.4% | OVCAR-3 ovarian 116% | HS 578T breast 328% | NCI/ADR-RES ovarian 98.3% | T-47D breast 79.2%

S=c1[nH]nc2sc3ccccc3n12
inactive: RPMI-8226 leukemia 105% | OVCAR-8 ovarian 107% | OVCAR-5 ovarian 108% | OVCAR-4 ovarian 103% | SK-OV-3 ovarian 109% | IGROV1 ovarian 96.9% | OVCAR-3 ovarian 119% | HS 578T breast 114% | NCI/ADR-RES ovarian 112% | T-47D breast 101%

O=C(Nc1ccc(Cl)cc1Cl)Nc1ccc(-c2cccnc2)cc1N1CCC(CO)CC1
active: RPMI-8226 leukemia 9.15% | SK-OV-3 ovarian 4.28%
inactive: OVCAR-8 ovarian 32.8% | OVCAR-5 ovarian 48.5% | OVCAR-4 ovarian 53.2% | IGROV1 ovarian 34.8% | OVCAR-3 ovarian 24.9% | HS 578T breast 36.4% | NCI/ADR-RES ovarian 30.7% | T-47D breast 17.5%

O=C(OC[C@H]1O[C@H](OC(=O)c2cc(O)c(O)c(OC(=O)c3cc(O)c(O)c(O)c3)c2)[C@H](OC(=O)c2cc(O)c(O)c(OC(=O)c3cc(O)c(O)c(O)c3)c2)[C@@H](OC(=O)c2cc(O)c(O)c(OC(=O)c3cc(O)c(O)c(O)c3)c2)[C@@H]1OC(=O)c1cc(O)c(O)c(OC(=O)c2cc(O)c(O)c(O)c2)c1)c1cc(O)c(O)c(OC(=O)c2cc(O)c(O)c(O)c2)c1
active: NCI/ADR-RES ovarian 9.15%
inactive: RPMI-8226 leukemia 34.9% | OVCAR-8 ovarian 30.2% | OVCAR-5 ovarian 48.3% | OVCAR-4 ovarian 37.8% | SK-OV-3 ovarian 49.8% | IGROV1 ovarian 29.8% | OVCAR-3 ovarian 13.8% | HS 578T breast 66.1% | T-47D breast 33.2%

C[n+]1c2ccccc2c(NC2CCNCC2)c2[nH]c3ccccc3c21
active: RPMI-8226 leukemia -40.8% | OVCAR-4 ovarian 4.1% | SK-OV-3 ovarian -0.545% | IGROV1 ovarian -20.9% | OVCAR-3 ovarian -1.97% | HS 578T breast -38% | T-47D breast -9.19%
inactive: OVCAR-8 ovarian 15.2% | OVCAR-5 ovarian 36.3% | NCI/ADR-RES ovarian 96.5%

Cc1cc(NC(=O)Nc2cc(Cl)ccc2C)no1
inactive: RPMI-8226 leukemia 88.8% | OVCAR-8 ovarian 110% | OVCAR-5 ovarian 104% | OVCAR-4 ovarian 99.6% | SK-OV-3 ovarian 99.7% | IGROV1 ovarian 68.5% | OVCAR-3 ovarian 117% | HS 578T breast 125% | NCI/ADR-RES ovarian 101% | T-47D breast 89.4%

CCN(CC)CCNc1ccc(Cl)cc1Cl
inactive: RPMI-8226 leukemia 109% | OVCAR-8 ovarian 98.2% | OVCAR-5 ovarian 124% | OVCAR-4 ovarian 117% | SK-OV-3 ovarian 92.5% | IGROV1 ovarian 110% | OVCAR-3 ovarian 109% | HS 578T breast 108% | NCI/ADR-RES ovarian 103% | T-47D breast 98.6%

Nc1ccc2c3c(cccc13)-c1ccccc1-2
inactive: RPMI-8226 leukemia 33.9% | OVCAR-8 ovarian 99.1% | OVCAR-5 ovarian 99.8% | OVCAR-4 ovarian 86.1% | SK-OV-3 ovarian 99.6% | IGROV1 ovarian 84% | OVCAR-3 ovarian 88.4% | HS 578T breast 89.2% | NCI/ADR-RES ovarian 95.2% | T-47D breast 92.3%

O=C1OC(c2ccc(-c3ccccc3)cc2)=C/C1=C/c1cccs1
inactive: RPMI-8226 leukemia 138% | OVCAR-8 ovarian 78.9% | OVCAR-5 ovarian 98.5% | OVCAR-4 ovarian 65.5% | SK-OV-3 ovarian 128% | IGROV1 ovarian 93% | OVCAR-3 ovarian 89.2% | HS 578T breast 98.4% | NCI/ADR-RES ovarian 86.5% | T-47D breast 33.6%

C/C(=C\CCc1ccoc1)CC/C=C(\C)CCCN1CCC(CO)CC1
active: RPMI-8226 leukemia 3.35%
inactive: OVCAR-8 ovarian 77.7% | OVCAR-5 ovarian 76.4% | OVCAR-4 ovarian 52.5% | SK-OV-3 ovarian 65.1% | IGROV1 ovarian 67.8% | OVCAR-3 ovarian 82.4% | HS 578T breast 57.5% | NCI/ADR-RES ovarian 73.4% | T-47D breast 35.9%

Nc1nc(N)c([N+](=O)[O-])c(=O)[nH]1
inactive: RPMI-8226 leukemia 97.4% | OVCAR-8 ovarian 106% | OVCAR-5 ovarian 100% | OVCAR-4 ovarian 114% | SK-OV-3 ovarian 100% | IGROV1 ovarian 110% | OVCAR-3 ovarian 108% | HS 578T breast 100% | NCI/ADR-RES ovarian 101% | T-47D breast 92.2%

O=C(O)c1ccc(NC(=O)c2cccc(Nc3ccnc(C(F)(F)F)c3)c2)cc1
inactive: RPMI-8226 leukemia 98.3% | OVCAR-8 ovarian 98.9% | OVCAR-5 ovarian 103% | OVCAR-4 ovarian 98.1% | SK-OV-3 ovarian 105% | IGROV1 ovarian 106% | OVCAR-3 ovarian 104% | HS 578T breast 98.3% | NCI/ADR-RES ovarian 107% | T-47D breast 94.3%

C=C(C)[C@@H]1C/C=C(/C=O)CC[C@@H]2O[C@@]2(C)CC/C=C(\C)CC1
active: RPMI-8226 leukemia -7.67%
inactive: OVCAR-8 ovarian 105% | OVCAR-5 ovarian 97.2% | OVCAR-4 ovarian 122% | SK-OV-3 ovarian 106% | IGROV1 ovarian 986% | OVCAR-3 ovarian 110% | HS 578T breast 126% | NCI/ADR-RES ovarian 115% | T-47D breast 101%

COc1ccc(-c2nn(-c3cccc(Cl)c3)cc2C2CC(c3ccccc3)=NN2C(C)=O)cc1 (stereo not given)
inactive: RPMI-8226 leukemia 97.6% | OVCAR-8 ovarian 56.3% | OVCAR-5 ovarian 80.9% | OVCAR-4 ovarian 23.3% | SK-OV-3 ovarian 32.2% | IGROV1 ovarian 57% | OVCAR-3 ovarian 80.6% | HS 578T breast 43.2% | NCI/ADR-RES ovarian 74.3% | T-47D breast 44.7%
